Screens from PubChem BioAssay.
SRC3 TRFRET art: TR-FRET detection interference compounds, artefact control for PPARgamma SRC-3 recruitment agonists, biochemical, TR-FRET ratio. TR-FRET artefact counter-screen, PPARgamma/SRC-3 format; active compounds read high. 99,000 tested, 0.39% active. AID 1048, 2008. TR-FRET ratio at 8 µM; in the data active means TR-FRET ratio above about 2000
SRC1 TRFRET art: TR-FRET detection interference compounds, primary screen, artefact control for PPARgamma SRC-1 recruitment agonists, biochemical, TR-FRET emission ratio; TR-FRET detection artefact counter-screen; active compounds read high; TR-FRET ratio at 8 µM; 99,000 tested, 0.34% active; AID 1051, 2008; in the data active means TR-FRET ratio above about 2300
PPARg SRC3 recr: PPARgamma agonists recruiting SRC-3 coactivator, primary screen, biochemical | 200,000 tested, 0.26% active | Peroxisome proliferator-activated receptor gamma (Homo sapiens), P37231 | activation, % at 8 µM | biochemical PPARgamma/SRC-3 coactivator recruitment assay | AID 731, 2007; in the data active means activation above about 23%;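 further: 0% = DMSO and 100% = reference agonist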
Target sequence (P37231 whole entry, looked up): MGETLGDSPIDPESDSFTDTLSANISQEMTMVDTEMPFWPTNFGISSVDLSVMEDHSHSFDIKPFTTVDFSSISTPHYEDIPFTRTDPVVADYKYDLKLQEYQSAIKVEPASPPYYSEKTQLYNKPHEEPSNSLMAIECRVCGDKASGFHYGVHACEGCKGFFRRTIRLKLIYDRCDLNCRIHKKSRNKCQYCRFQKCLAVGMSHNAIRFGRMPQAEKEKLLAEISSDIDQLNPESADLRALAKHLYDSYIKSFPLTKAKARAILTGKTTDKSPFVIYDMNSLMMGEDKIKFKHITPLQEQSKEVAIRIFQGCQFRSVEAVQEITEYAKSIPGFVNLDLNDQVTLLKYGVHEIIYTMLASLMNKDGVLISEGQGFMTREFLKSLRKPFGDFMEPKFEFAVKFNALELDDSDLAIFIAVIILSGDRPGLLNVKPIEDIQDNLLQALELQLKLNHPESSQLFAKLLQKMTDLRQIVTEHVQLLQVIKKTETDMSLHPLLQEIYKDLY
TR-FRET SRC-2 ct: TR-FRET signal artefacts, primary screen, artefact control for PPARgamma SRC-2 agonist project, biochemical; TR-FRET ratio at 8 µM; TR-FRET artefact counter-screen; active compounds read high; AID 1049, 2008; 200,000 tested, 0.4% active; in the data active means TR-FRET ratio above about 2000
PPARg SRC-1 ag: PPARgamma agonists recruiting SRC-1 coactivator, primary screen, biochemical; Peroxisome proliferator-activated receptor gamma (Homo sapiens), P37231; PPARgamma-SRC-1 coactivator recruitment biochemical assay; activation, % at 8 µM; 200,000 tested, 0.41% active; AID 631, 2007; in the data active means activation above about 19%;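 further: 0% = DMSO and 100% = reference agonist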
PPARg SRC2 recr: agonists of PPARg-SRC-2 recruitment, primary screen, biochemical, HTS; Peroxisome proliferator-activated receptor gamma (Homo sapiens), P37231; PPARgamma LBD-SRC-2 recruitment; activation, % at 8 µM; 200,000 tested, 0.34% active; AID 1032, 2008;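 further: 0% = vehicle and 100% = reference agonist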
PPARg SRC2 conf: agonists of PPARgamma SRC-2 coactivator recruitment, confirmation, biochemical, HTS; activation, % at 8 µM; shares compounds with PPARg SRC3 recr; 790 tested, 52% active; biochemical SRC-2 recruitment by PPARgamma; AID 1297, 2008;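 further: 0% = vehicle alone and 100% = reference agonist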
PPARg SRC1 ag: PPARgamma agonists recruiting SRC-1 coactivator, confirmation, biochemical; activation, % at 8 µM; PPARgamma–SRC-1 coactivator recruitment biochemical assay; 790 tested, 43% active; AID 1300, 2008; shares compounds with PPARg SRC3 recr; in the data active means activation above about 20%;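 further: 0% = vehicle wells and 100% = reference agonist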
PPARg SRC3 conf: PPARgamma-driven SRC-3 coactivator recruitment agonists, confirmation, biochemical; shares compounds with PPARg SRC3 recr; biochemical PPARgamma-SRC-3 coactivator recruitment, agonist mode; activation, % at 8 µM; 790 tested, 29% active; AID 1301, 2008; in the data active means activation above about 24%;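 further: 0% = vehicle wells and 100% = reference agonist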
The depositor's hits bear a star; . = no result given. An excerpt weighted towards active compounds, which were near 0.9% of everything screened. Unless noted, no stated cut-off is given here; in the data, active means activation above about 22%; inactive means the rest.

SMILES | SRC3 TRFRET art | SRC1 TRFRET art | PPARg SRC3 recr | TR-FRET SRC-2 ct | PPARg SRC-1 ag | PPARg SRC2 recr | PPARg SRC2 conf | PPARg SRC1 ag | PPARg SRC3 conf
O=C(Nc1ccc2c(c1)OCCO2)c1cc2sccc2n1Cc1ccc(F)cc1 | . | . | 12 | 1828 | 7 | 14 | . | . | .
O=C(Cc1cccc2ccccc12)Nc1ccc(-c2cc3ccccc3oc2=O)cc1 | . | . | 11 | 2296* | 24* | 8 | 24* | 18 | 10
Cc1c(Cl)c(-c2n[nH]c(=S)n2-c2ccc(F)cc2)nn1C | . | . | 48* | 2050* | 33* | 31* | 28* | 17 | 19
CC1=CC=CN2C1=NC(=O)CC2(C)C(=O)N(CC(=O)NC1CCCC1)c1cc(C)cc(C)c1 (configuration not stated) | 1550 | 1912 | -1 | 1497 | -1 | 5 | . | . | .
Cc1ccc(S(=O)(=O)N(c2nc(NC(C)C)nc(NC(C)C)n2)n2cnnc2)cc1 | 1525 | 1915 | 1 | 1703 | 10 | 24* | 6 | 4 | 2
O=C(Nn1c(O)c(C=C2N=c3ccccc3=N2)sc1=S)c1ccc(Cl)cc1 | . | . | 0 | 1686 | 4 | -5 | . | . | .
COc1ccc(CNC(=O)COC(=O)c2cc(-c3ccc(Cl)s3)nc3ccccc23)cc1 | . | . | 17 | 2696* | 13 | 23* | 20 | 16 | 12
Cc1cccc(NC(=O)CSc2c3c(nc4ccccc24)CCC3)n1 | 1583 | 1807 | 5 | 1518 | -3 | 7 | . | . | .
Cc1ccc(-n2ncc(Br)c(Br)c2=O)cc1 | 1996 | 2278 | 18 | 1799 | 16 | 17 | . | . | .
CCCCN(CC)C(=O)CSc1cc(=O)n(C)c2ccccc12 | . | . | 74* | 2446* | 55* | 51* | 32* | 20* | 21
Cc1ccccc1OCC(=O)Nc1sc(C(=O)Nc2cccc(C)c2C)c(C)c1C#N | . | . | 5 | 1740 | 24* | 5 | . | . | .
CCN(CC)c1ccc(/C=C2\NC(=O)NC2=O)cc1 | 1594 | 2555* | 13 | 1573 | 15 | 25* | 11 | 9 | 7
Cc1ccccc1CC1(CO)CCCN(C(=O)CCC(=O)c2ccccc2)C1 (configuration not stated) | 1671 | 2022 | -1 | 1534 | 22* | 0 | . | . | .
N#Cc1c(-c2ccccc2)cc(-c2ccccc2)nc1Br | 2095* | 1479 | 20 | 1449 | 7 | -3 | . | . | .
Cc1nn(C)c(-c2n[nH]c(=S)n2-c2ccccc2)c1Cl | 2211* | 2273 | 21 | 2081* | 24* | 14 | 22 | 16 | 18
Cc1nc([N+](=O)[O-])c(Br)n1Cc1ccc(Cl)c(Cl)c1 | 1727 | 1816 | 0 | 1476 | 5 | 2 | . | . | .
O=C(CSc1ncnc2c1oc1ccccc12)NC1CCCCC1 | . | . | 33* | 2101* | 64* | 24* | 49* | 37* | 32*
CCCCCn1c(CN2CCN(C)CC2)nc2c1c(=O)n(C)c(=O)n2C | . | . | 26* | 1775 | 5 | 11 | 2 | 3 | 1
O=C(Nc1nccc(-c2cccs2)n1)c1cccs1 | . | . | 3 | 1536 | -2 | 4 | . | . | .
Cc1ccccc1C(=O)Oc1cc(N)n(S(=O)(=O)c2ccccc2)n1 | 1641 | 1873 | 2 | 1611 | -2 | -2 | . | . | .
Clc1ccc(Cl)c2sc(N3CCCC3)nc12 | . | . | -3 | 1469 | 2 | -6 | . | . | .
